# “And” between values parts separate entries of the source, which are not always exact repeats. Equal values may be shown once. The source made the active and inactive calls.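 Rule for the calls, unless noted: active = mean z-score across replicates of 1.96 or higher in either the MELAS or the Rieske mutant cell line; inactive = the rest.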
# Assays:
# [1] = P. berghei load reduction in hepatocytes – cell-based, HepG2, luciferase luminescence, HepG2 viability, primary screen (AID 624349; in the data active = parasite load remaining mostly below about 12%, no sharp cut-off; inactive = mostly above about 10%;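 note: 100% = mean of DMSO negative control wells on the same plate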); details: P. berghei liver stage in HepG2, luciferase luminescence, concentration not given here; parasite load remaining: stronger effect = lower value; viability: measured here: HepG2 viability without parasites
# [2] = Wnt pathway potentiators raising nuclear beta-catenin – imaging, WNT3A-conditioned medium, mouse C2C12, NPC library, primary screen (AID 1117326; in the data active = nuclear beta-catenin stimulation mostly above about 4.2%, no sharp cut-off; inactive = mostly below about 10%); details: stronger effect = higher value
# [3] = stimulators of insulin release from INS-1E, primary screen, cell-based, 5 mM glucose, NPC library (AID 1117329;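 active = compound raises insulin release from rat beta cells at 5 mM glucose, no numeric limit stated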); details: rat INS-1E insulin secretion, at 10 µM, stronger effect = higher value
# [4] = growth inhibition of GSK3B-pretreated HCT116 cells – cell-based, CellTiter-Glo, 0.2 to 20 µM (AID 1117336;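 active = compounds lowering colon cancer cell viability after pretreatment blocking the GSK3B kinase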); details: HCT116 viability after GSK3B inhibitor, at 20 µM, stronger effect = higher value
# [5] = inhibition of endothelial tube formation, primary screen, imaging, VEGF stimulated, CD31 staining, tube area, NPC library (AID 1117340;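 active = compound that reduces growth-factor-driven endothelial tube area in a mixed cell culture, no cutoff stated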); details: VEGF-stimulated ADSC/ECFC co-culture, at 10 µM, stronger effect = higher value
# [6] = GLP1 release stimulators, primary, NCI-H716, NPC library (AID 1117341;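 active = compound raises GLP1 secretion from the human gut endocrine cells, with no numeric limit stated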); details: NCI-H716 cells, at 10 µM, stronger effect = higher value
# [7] = HCT116 colon cancer cell growth inhibition, primary screen, CellTiter-Glo luminescence, NPC library (AID 1117342;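 active = compounds that lower survival of HCT116 colon cancer cells in the luminescence readout, no numeric limit stated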); details: at 20 µM (top of the series)
# [8] = reduced SW480 viability measured with CellTiter-Glo, NPC library, primary (AID 1117343;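 active = compounds that lower viability of the colon cancer cells in the luminescence readout, with no numeric limit stated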); details: CellTiter-Glo luminescence; at 20 µM (top of the series) unless noted
# [9] = NPC library primary testing for decreased DLD-1 cell viability via CellTiter-Glo (AID 1117346;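 active = compounds that lower survival of DLD-1 colon cancer cells in the luminescence readout, no cutoff given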); details: DLD-1 viability, CellTiter-Glo luminescence; at 20 µM (top of the series)
# [10] = viability loss with induced miR-34 in A549 – imaging, A549 dox-inducible miR-34, nuclei and caspase counts, primary screen (AID 1347080;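 active = compounds whose cell count with miR-34 switched on is under 0.7 times the count with it off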); details: A549 miR-34 inducible, Hoechst nuclei count, 48 h
# [11] = MELAS cybrid and Rieske KO viability enhancers – cell-based, MELAS cybrids, Rieske KO mouse fibroblasts, CellTiter-Glo, primary screen (AID 1508586); details: low glucose;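 note: z relative to plate mean and SD of compound and empty wells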
# [12] = galactose survival enhancers in mitochondrial complex I cybrids – cell-based, galactose medium, ATP luminescence, primary screen (AID 1645843;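 active = z-score of at least 1.8 in each of two replicates, scored against plate mean and spread of sample wells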;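 note: positive z means more ATP and so rescue of galactose-driven cybrid death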); details: complex I mutant cybrid cells, 72 h, stronger effect = higher value
# [13] = compounds altering viability of human ES cells (AID 493140; call rule not given here;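 note: cells exposed to compounds for four days before counting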); details: human embryonic stem cell survival screen; stronger effect = higher value
# [14] = biological target: NAD(+) hydrolase SARM1 (Homo sapiens) (UniProt Q6SZW1); assay: blocking NAD cleavage by SARM1 SAM-TIR – cell lysate, NAD-Glo luminescence (AID 1508614;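 active = compound whose remaining NAD level is above about 45 nM, limit read from the data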;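 note: higher remaining NAD means stronger inhibition of SARM1 NADase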); details: SAM-TIR HEK293T lysate NADase, at 1 µM, stronger effect = higher value
# [15] = biological target: Mitogen-activated protein kinase 7 (Homo sapiens) (UniProt Q13164); assay: Gal4-ERK5 driven luciferase induction – cell-based, HTS, primary screen (AID 1508626;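 active = luciferase signal above three times the same-plate solvent-only control wells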;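 note: luciferase driven by Gal4-ERK5 fusion binding five Gal4 sites before minimal TATA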); details: HeLa Gal4-ERK5 transactivation, 18 h, at 5 µM, stronger effect = higher value
# [16] = stronger effect = lower value, cell number ratio, induced over uninduced
# [17] = measured here: relative caspase fold change +Dox/-Dox
# [18] = measured here: total cells with miR-34 induction, stronger effect = lower value
# [19] = measured here: total cells without miR-34 induction
# [20] = MELAS cybrid survival, CellTiter-Glo 48 h, stronger effect = higher value
# [21] = Rieske KO mouse fibroblast survival, CellTiter-Glo 72 h
# Chain of NAD(+) hydrolase SARM1 (Homo sapiens) (Q6SZW1 whole entry, looked up, the tested form may be a part): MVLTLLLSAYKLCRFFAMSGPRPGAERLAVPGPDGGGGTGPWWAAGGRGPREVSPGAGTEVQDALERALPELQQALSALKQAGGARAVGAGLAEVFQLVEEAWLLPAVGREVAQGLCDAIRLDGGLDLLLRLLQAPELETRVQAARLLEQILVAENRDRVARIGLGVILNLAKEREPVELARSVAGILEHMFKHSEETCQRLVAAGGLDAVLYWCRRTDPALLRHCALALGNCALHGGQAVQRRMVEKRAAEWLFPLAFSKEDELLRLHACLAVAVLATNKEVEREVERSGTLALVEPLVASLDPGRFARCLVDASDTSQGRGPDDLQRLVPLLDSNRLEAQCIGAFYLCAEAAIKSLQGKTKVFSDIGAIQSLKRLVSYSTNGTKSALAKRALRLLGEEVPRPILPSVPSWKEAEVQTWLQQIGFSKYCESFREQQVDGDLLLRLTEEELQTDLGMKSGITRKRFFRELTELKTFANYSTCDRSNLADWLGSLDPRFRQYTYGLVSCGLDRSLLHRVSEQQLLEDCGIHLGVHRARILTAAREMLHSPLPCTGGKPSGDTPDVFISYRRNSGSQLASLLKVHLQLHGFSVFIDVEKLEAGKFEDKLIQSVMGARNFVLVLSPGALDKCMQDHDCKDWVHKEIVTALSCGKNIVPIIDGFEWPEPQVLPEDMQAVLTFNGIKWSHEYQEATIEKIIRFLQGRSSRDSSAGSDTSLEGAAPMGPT
# Chain of Mitogen-activated protein kinase 7 (Homo sapiens) (Q13164 whole entry, looked up, the tested form may be a part): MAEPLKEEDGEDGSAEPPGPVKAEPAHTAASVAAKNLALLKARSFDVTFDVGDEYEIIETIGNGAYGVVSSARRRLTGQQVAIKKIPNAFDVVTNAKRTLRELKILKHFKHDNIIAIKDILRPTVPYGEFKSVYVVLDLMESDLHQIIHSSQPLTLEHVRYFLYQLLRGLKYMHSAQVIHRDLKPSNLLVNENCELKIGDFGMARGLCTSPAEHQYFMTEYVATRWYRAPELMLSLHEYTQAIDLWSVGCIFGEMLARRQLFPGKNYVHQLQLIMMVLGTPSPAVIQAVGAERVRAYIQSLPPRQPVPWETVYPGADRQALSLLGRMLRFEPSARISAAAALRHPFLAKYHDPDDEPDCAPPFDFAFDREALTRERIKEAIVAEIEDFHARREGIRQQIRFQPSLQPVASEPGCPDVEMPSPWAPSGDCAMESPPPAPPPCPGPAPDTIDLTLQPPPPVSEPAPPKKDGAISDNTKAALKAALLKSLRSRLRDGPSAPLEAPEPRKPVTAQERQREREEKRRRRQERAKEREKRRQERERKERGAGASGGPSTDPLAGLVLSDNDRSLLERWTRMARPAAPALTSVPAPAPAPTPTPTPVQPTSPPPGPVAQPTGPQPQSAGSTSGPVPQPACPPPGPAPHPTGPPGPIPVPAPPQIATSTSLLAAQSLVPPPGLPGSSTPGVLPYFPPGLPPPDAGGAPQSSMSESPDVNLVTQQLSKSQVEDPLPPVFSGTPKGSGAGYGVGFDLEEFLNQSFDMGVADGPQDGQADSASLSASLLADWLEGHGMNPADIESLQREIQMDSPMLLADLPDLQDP
smiles,measurement,setting,value
CCOC(=O)/C=C(C)/C=C/C=C(C)/C=C/c1c(C)cc(OC)c(C)c1C,parasite load remaining,[1],13.4% (inactive)
same,viability,[1],74%
same,nuclear beta-catenin stimulation,[2]; at 10 µM,-2.1% (inactive)
same,nuclear beta-catenin stimulation,"[2]; stimulation, at 2 µM",-0.4%
same,insulin secretion stimulation,[3],2.6% (inactive)
same,viability decrease,[4],62.2% (active)
same,tube area decrease,[5],3.9% (inactive)
same,GLP1 secretion stimulation,[6],-2.9% (inactive)
same,inhibition of viability,[7],59.4% (active)
same,viability decrease (inhibition),[8],60.3% (active)
same,viability decrease (inhibition),[9],25.3% (inactive)
same,fold change,[10]; [16],0.857 (inactive)
same,fold change,[10]; [17],1
same,cell count,[10]; [18],9250
same,cell count,[10]; [19],10800
same,z-score,[11]; [20],0.196 (inactive) and -0.0105 (inactive)
same,z-score,[11]; [21],0.164 and -0.496
same,z-score,[12],-1.38 (inactive)
CC(C)(C)NC[C@H](O)COc1cccc2c1CCCC2=O,survival,[13],3.08 (inactive)
same,parasite load remaining,[1],68.1% (inactive)
same,viability,[1],89.1%
same,nuclear beta-catenin stimulation,[2]; at 10 µM,0% (inactive)
same,nuclear beta-catenin stimulation,"[2]; stimulation, at 2 µM",0.3%
same,insulin secretion stimulation,[3],3.7% (inactive)
same,viability decrease,[4],17.1% (inactive)
same,tube area decrease,[5],1% (inactive)
same,GLP1 secretion stimulation,[6],8.6% (inactive)
same,inhibition of viability,[7],13.8% (inactive)
same,viability decrease (inhibition),[8],-11.3% (inactive)
same,viability decrease (inhibition),[9],2.7% (inactive)
same,fold change,[10]; [16],0.883 (inactive)
same,fold change,[10]; [17],1.03
same,cell count,[10]; [18],9340
same,cell count,[10]; [19],10600
same,z-score,[11]; [20],0.581 (inactive)
same,z-score,[11]; [21],0.045
same,remaining NAD,[14],10 nM (inactive)
same,luciferase signal,[15],88 AU (inactive)
CC(=O)OCC(=O)[C@@]1(OC(C)=O)[C@@H](C)C[C@H]2[C@@H]3C[C@H](F)C4=CC(=O)C=C[C@]4(C)[C@@]3(F)[C@@H](O)C[C@@]21C,survival,[13],6.42 (inactive)
same,parasite load remaining,[1],91.6% (inactive) and 91.1% (inactive)
same,viability,[1],118% and 76.3%
same,nuclear beta-catenin stimulation,[2]; at 10 µM,2.1% (inactive)
same,nuclear beta-catenin stimulation,"[2]; stimulation, at 2 µM",0.9%
same,insulin secretion stimulation,[3],15.2% (inactive)
same,viability decrease,[4],4% (inactive)
same,tube area decrease,[5],-8.8% (inactive)
same,GLP1 secretion stimulation,[6],1.7% (inactive)
same,inhibition of viability,[7],17.6% (inactive)
same,viability decrease (inhibition),[8],16.6% (inactive)
same,viability decrease (inhibition),[9],7.1% (inactive)
same,fold change,[10]; [16],0.811 (inactive)
same,fold change,[10]; [17],1.36
same,cell count,[10]; [18],7160
same,cell count,[10]; [19],8820
same,z-score,[11]; [20],-0.532 (inactive)
same,z-score,[11]; [21],-0.0519
same,remaining NAD,[14],10 nM (inactive)
Nc1c(CC(=O)O)cccc1C(=O)c1ccc(Br)cc1,nuclear beta-catenin stimulation,[2]; at 10 µM,-0.1% (inactive)
same,nuclear beta-catenin stimulation,"[2]; stimulation, at 2 µM",0.4%
same,insulin secretion stimulation,[3],1.4% (inactive)
same,viability decrease,[4],52.4% (active)
same,tube area decrease,[5],-4.7% (inactive)
same,GLP1 secretion stimulation,[6],0.3% (inactive)
same,inhibition of viability,[7],-13.5% (inactive)
same,viability decrease (inhibition),[8],37.9% (inactive)
same,viability decrease (inhibition),[9],82.5% (active)
same,fold change,[10]; [16],0.937 (inactive)
same,fold change,[10]; [17],1.05
same,cell count,[10]; [18],8540
same,cell count,[10]; [19],9120
same,z-score,[11]; [20],-0.257 (inactive)
same,z-score,[11]; [21],-0.191
CC(=O)[C@H]1CC[C@H]2[C@@H]3C=CC4=CC(=O)CC[C@@]4(C)[C@@H]3CC[C@]12C,survival,[13],6.67 (inactive)
same,parasite load remaining,[1],84.3% (inactive)
same,viability,[1],94.2%
same,nuclear beta-catenin stimulation,[2]; at 10 µM,4.5% (inactive)
same,nuclear beta-catenin stimulation,"[2]; stimulation, at 2 µM",1.5%
same,insulin secretion stimulation,[3],-1.8% (inactive)
same,viability decrease,[4],6.3% (inactive)
same,tube area decrease,[5],4.8% (inactive)
same,GLP1 secretion stimulation,[6],3.1% (inactive)
same,inhibition of viability,[7],14.9% (inactive)
same,viability decrease (inhibition),[8],64.2% (active)
same,viability decrease (inhibition),[9],5.4% (inactive)
same,fold change,[10]; [16],0.855 (inactive)
same,fold change,[10]; [17],1.43
same,cell count,[10]; [18],8320
same,cell count,[10]; [19],9730
same,z-score,[11]; [20],0.367 (inactive)
same,z-score,[11]; [21],0.105
same,remaining NAD,[14],10 nM (inactive)
CC(=O)N(CC(O)CO)c1c(I)c(C(=O)NCC(O)CO)c(I)c(C(=O)NCC(O)CO)c1I (stereo unspecified),survival,[13],14.3 (inactive)
same,parasite load remaining,[1],114% (inactive) and 69.4% (inactive)
same,viability,[1],108% and 73.4%
same,nuclear beta-catenin stimulation,[2]; at 10 µM,-2.4% (inactive)
same,nuclear beta-catenin stimulation,"[2]; stimulation, at 2 µM",-1.5%
same,insulin secretion stimulation,[3],7% (inactive)
same,viability decrease,[4],-5% (inactive)
same,tube area decrease,[5],1.5% (inactive)
same,GLP1 secretion stimulation,[6],-5.6% (inactive)
same,inhibition of viability,[7],4.5% (inactive)
same,viability decrease (inhibition),[8],4.9% (inactive)
same,viability decrease (inhibition),[9],0.4% (inactive)
same,fold change,[10]; [16],0.842 (inactive)
same,fold change,[10]; [17],1.09
same,cell count,[10]; [18],8930
same,cell count,[10]; [19],10600
same,z-score,[11]; [20],0.412 (inactive)
same,z-score,[11]; [21],-0.115
same,remaining NAD,[14],10 nM (inactive)
COc1ccccc1O,parasite load remaining,[1],50.2% (inactive)
same,viability,[1],93.5%
same,nuclear beta-catenin stimulation,[2]; at 10 µM,-1.7% (inactive)
same,nuclear beta-catenin stimulation,"[2]; stimulation, at 2 µM",2.4%
same,insulin secretion stimulation,[3],2.9% (inactive)
same,viability decrease,[4],-10.4% (inactive)
same,tube area decrease,[5],-0.8% (inactive)
same,GLP1 secretion stimulation,[6],-3.6% (inactive)
same,inhibition of viability,[7],3% (inactive)
same,viability decrease (inhibition),[8],1.3% (inactive)
same,viability decrease (inhibition),[9],-5.1% (inactive)
same,fold change,[10]; [16],0.954 (inactive)
same,fold change,[10]; [17],1.02
same,cell count,[10]; [18],10200
same,cell count,[10]; [19],10700
same,z-score,[11]; [20],0.215 (inactive) and 0.0947 (inactive)
same,z-score,[11]; [21],-0.0355 and -0.379
same,remaining NAD,[14],10 nM (inactive)
same,z-score,[12],0.615 (inactive)
O=C(NCC1CN(c2ccc(N3CCOCC3=O)cc2)C(=O)O1)c1ccc(Cl)s1 (stereo unspecified),nuclear beta-catenin stimulation,[2]; at 10 µM,1.8% (inactive)
same,nuclear beta-catenin stimulation,"[2]; stimulation, at 2 µM",-0.7%
same,insulin secretion stimulation,[3],0.5% (inactive)
same,viability decrease,[4],55.9% (active)
same,tube area decrease,[5],-0.6% (inactive)
same,GLP1 secretion stimulation,[6],-0.6% (inactive)
same,inhibition of viability,[7],51.2% (active)
same,viability decrease (inhibition),[8],-16% (inactive)
same,viability decrease (inhibition),[9],9.9% (inactive)
same,fold change,[10]; [16],0.99 (inactive)
same,fold change,[10]; [17],0.417
same,cell count,[10]; [18],7630
same,cell count,[10]; [19],7700
same,z-score,[11]; [20],-0.316 (inactive)
same,z-score,[11]; [21],-0.0771
CN(CCCCCCCCCCN(C)C(=O)Oc1cccc([N+](C)(C)C)c1)C(=O)Oc1cccc([N+](C)(C)C)c1,parasite load remaining,[1],77.5% (inactive)
same,viability,[1],106%
same,nuclear beta-catenin stimulation,[2]; at 10 µM,-0.9% (inactive)
same,nuclear beta-catenin stimulation,"[2]; stimulation, at 2 µM",-0.7%
same,insulin secretion stimulation,[3],2.2% (inactive)
same,viability decrease,[4],30.1% (inactive)
same,tube area decrease,[5],-9.4% (inactive)
same,GLP1 secretion stimulation,[6],-4.4% (inactive)
same,inhibition of viability,[7],57.4% (active)
same,viability decrease (inhibition),[8],39.3% (inactive)
same,viability decrease (inhibition),[9],10.2% (inactive)
same,fold change,[10]; [16],0.802 (inactive)
same,fold change,[10]; [17],1.05
same,cell count,[10]; [18],8660
same,cell count,[10]; [19],10800
same,z-score,[11]; [20],-1.21 (inactive)
same,z-score,[11]; [21],-0.227
